# From PubChem BioAssay AID1628 (Sanford-Burnham Center for Chemical Genomics, 2009)
# The whole screen tested about 190,000 compounds, of which about 930 (0.49%) were called active. The list shows a part of the results. Entries with a potency or affinity are not part of this list. A number with no mark means an inactive call.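 How the source made its calls: active means z-score of insulin promoter reporter brightness in nuclei below -3 at 5 µM, with at least 500 cells counted; inconclusive means wells with under 500 cells, flagged as toxic or sparse; inactive means the rest.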
# Assay: insulin promoter down-regulators in MIN6 cells, imaging, high-content screening, mouse beta cells (AID 1628)
# Conditions: MIN6 insulin promoter GFP reporter, at 5 µM, stronger effect = lower value
row,Compound,z-score
1,Cc1ccnc(N/C=C(\C#N)c2nc(-c3cccc(Br)c3)cs2)c1,7.83
2,CCCCn1c(SCc2ncc(-c3ccccc3)o2)nc2cc(S(N)(=O)=O)ccc21,-5.03 (active)
3,Cc1ccccc1-n1c(=O)c2ccccc2n(CC(=O)NCc2ccco2)c1=O,3.06
4,COc1ccc(CCNc2ncnc3[nH]ncc23)cc1OC,-7.54 (active)
5,Cc1ccc(NC(=O)CCn2cccc2)cc1Cl,3.23
6,O=C(CNC(=O)c1ccco1)OCC(=O)c1ccccc1,4.35
7,O=C(/C=C/c1cccs1)N1CCOCC1,-5.7 (active)
8,C=CCN1C=CC(=CC=C(C#N)C#N)C=C1,3.27
9,N#C/C(=C/c1ccc(N2CCCCC2)o1)C(=O)NCCc1c[nH]c2ccccc12,17.5
10,O=C(COc1ccccc1)N1CCN=C1c1ccccc1,3.07
11,CCn1c(NCCc2ccc(OC)c(OC)c2)nc2c1c(=O)n(C)c(=O)n2C,-5.44 (active)
12,CCCCn1nc2cc(C(=O)N(CC)c3ccc(OC)cc3)ccc2c1OCC,-3.8 (active)
13,Cc1cccc(Oc2nccc(C(F)(F)F)c2C(=O)Nc2ccc(F)cc2F)c1,3.57
14,CCOc1ccc(NC2=NCC(=O)N2Cc2cccs2)cc1,4.8
15,Cc1c2ccccc2nc2c(F)c(NC(C)C)c(F)c(F)c12,9.6
16,Clc1ccc2oc(-c3cccnc3NCc3ccccc3)nc2c1,-3.89 (active)
17,COc1ccc(C2C(C(=O)c3ccccc3)=C(C)Nc3nc4ccccc4n32)c(OC)c1 (stereo unspecified),3.79
18,CC(C)(C)c1ccc(Cn2c(=N)n(CC(O)c3ccco3)c3ccccc32)cc1 (stereo unspecified),-5.45 (active)
19,COc1ccccc1Nc1nc(Cl)c(C=O)s1,3.19
20,C=C(C)Cn1c(=S)[nH]c2ccccc2c1=O,-6.61 (active)
21,COc1ccc2c(c1)oc(=O)c1ccccc12,-0.04
22,CS(=O)(=O)N(CCc1ccccc1)CC(=O)N1CCN(Cc2ccccc2)CC1,0.33
23,Cn1c(C(=O)N2CCC(C(=O)N3CCN(Cc4ccc5c(c4)OCO5)CC3)CC2)cc2sccc21,4.67
24,Cc1cc(/C=C2\NC(=S)N(C)C2=O)ccc1N1CCCC1,14.3

row,Compound,z-score
1,COc1cccc(-c2cc3nc4c(c(N5CCC6(CC5)OCCO6)n3n2)CCC4)c1,-3.88 (active)
2,O=C(c1cc([N+](=O)[O-])ccc1N1CCCC1)N1CCCC1,3.06
3,Oc1ccc(/C=N/Nc2nc(-c3ccccc3F)nc3ccccc23)c(O)c1,3.69
4,CC(C)(CNS(=O)(=O)c1ccc(Cl)cc1)N1CCCCC1,3.62
5,Cc1[nH]n(-c2ccc([N+](=O)[O-])cc2)c(=O)c1C=NCCN1CCN(C(=O)c2ccccc2F)CC1,4.48
6,CCN1CC=C2C(C#N)=C(N)C(C#N)(C#N)[C@H](c3cccc(OC)c3OC)[C@H]2C1,11.6
7,CCCn1c(=N)n(CCOc2ccc(OC)cc2)c2ccccc21,-4.79 (active)
8,CC(C)N1CCc2c(sc(NC(=O)c3cc4cc([N+](=O)[O-])ccc4s3)c2C(N)=O)C1,7.47
9,CN1/C(=C\C=C2/C(=O)Oc3ccccc3C2=O)C(C)(C)c2ccccc21,8.51
10,Oc1c(C=NCc2ccc(F)cc2)[nH]c2ccc(Br)c(Cl)c12,4.06
11,COC(=O)c1cc2occc2n1Cc1c(F)cccc1Cl,3.08
12,COc1ccc2c(OC)c3ccoc3nc2c1OC,-0.53
13,COc1cc(OC)cc(C(=O)N2CCC(N3CCCCCC3)CC2)c1,1.84
14,COc1ccc(OC)c(C2=Nn3c(nnc3C3CCCCC3)SC2)c1,-6.49 (active)
15,O=C(C1=NN(c2ccccc2)C2C(=O)N(c3cccc(Cl)c3)C(=O)C12)c1ccccc1 (stereo unspecified),3.17
16,CSc1ccc(NC(=O)Nc2cccn(Cc3ccccc3)c2=O)cc1,-5.72 (active)
17,COc1ccc(NC2=Nc3ccccc3N3C2=Nc2c(c(C)nn2-c2ccc(C)cc2)C3c2cccnc2)cc1 (stereo unspecified),3.08
18,O=C1Nc2ccc(Br)cc2C12NNc1ccccc1O2 (stereo unspecified),14.4
19,COc1ccc(/C=C(\C#N)C(=O)OCC(=O)Nc2c(C)cccc2C(C)C)cc1,3.36
20,CC1=Nc2ccccc2/C1=C/c1sc(=S)n(-c2cccc(C(=O)O)c2)c1O,3.2
21,COc1ccc(N(C)S(=O)(=O)c2cccc(C(=O)Nc3nc4ccccc4[nH]3)c2)cc1,-3.07 (active)
22,COc1ccc(N(C(=O)Cc2cccs2)C2C=CS(=O)(=O)C2)cc1 (stereo unspecified),3.14
23,CCN1CCN(c2ncc3c(n2)CC(c2cc(OC)c(OC)c(OC)c2)CC3=O)CC1 (stereo unspecified),-3.96 (active)
24,O=C(Nc1ccc(Cl)cc1)/C(=C/c1ccc([N+](=O)[O-])cc1)c1nc2ccccc2s1,-4.86 (active)

row,Compound,z-score
1,CCOc1ccc(-n2c(=O)c3c4c(sc3n(CC(=O)NCC3CCCO3)c2=O)CCC4)cc1 (stereo unspecified),1.12
2,COc1cccc(NC(=O)Cn2c(-c3cncs3)nc3ccccc32)c1,5.27
3,Cc1ccc(C(C)C)c(OCc2nn(CC(=O)c3ccc(Cl)cc3)c3[n+]2CCCCC3)c1,-4.3 (active)
4,Clc1ccc2oc(-c3ccccn3)nc2c1,3
5,COC(=O)c1ccccc1NC(=O)Cn1cnc2cc(C)c(C)cc21,-3.24 (active)
6,Cc1[nH]c2ccccc2c1/C=N/Nc1ccc([N+](=O)[O-])cc1S(=O)(=O)Nc1ccc(Cl)cc1,9.19
7,c1ccc(N2CCN(c3nc(NCc4ccco4)c4ccccc4n3)CC2)cc1,-3.05 (active)
8,COc1cc(OC)c2cc(C(=O)N/N=C/c3cccc(OC)c3O)[nH]c2c1,-3.6 (active)
9,COc1ccc(CCNC(=S)Nc2ccc(C)cc2C)cc1,-3.98 (active)
10,Cc1ccc(N2CCN(C3=NC(=O)/C(=C\c4cccs4)S3)CC2)cc1,-4.27 (active)
11,O=C(/C=C/c1ccccc1)NCC(=O)N/N=C/c1ccccc1[N+](=O)[O-],3.03
12,CCCN1C(=O)/C(=C/c2c(N3CCNC(=O)C3CC(=O)OC)nc3c(C)cccn3c2=O)SC1=S (stereo unspecified),6.46
13,COc1cc(N=Nc2cccc(S(N)(=O)=O)c2)c2ccccc2c1N,5.92
14,COc1ccccc1N/C=C/c1onc(C)c1[N+](=O)[O-],4.57
15,O=C(c1csc2ccccc12)N1CCCCCC1,-4.36 (active)
16,COc1cccc(N2CCN(c3ncnc4c3[nH]c3ccc(F)cc34)CC2C)c1 (stereo unspecified),-3.69 (active)
17,Cc1nn(-c2ccccc2)c(N2CCCC2)c1/C=N/n1cnc2scc(-c3ccccc3)c2c1=O,-3.26 (active)
18,O=C(c1ccc2c(c1)OCO2)N1CCc2ccccc2C1,-0.76
19,CCN(CC)c1ccc2cc(-c3nnc(-c4ccccc4)o3)c(=O)oc2c1,15.1
20,COc1cc(C(Nc2ccc3c(c2)OCO3)C(=O)NC2CCCCC2)cc(OC)c1OC (stereo unspecified),-3.78 (active)
21,CCOC(=O)c1ccc2[nH]c3ccccc3c2c1,-0.27
22,Cc1cc(NC(=O)/C(C#N)=C/c2ccc(-c3ccc(SC(F)F)cc3)o2)n(-c2ccccc2)n1,3.43
23,Cc1ccc(S(=O)(=O)N2CCCC2C(=O)N(C)Cc2cccs2)cc1 (stereo unspecified),4.2
24,CCSc1nc2c(c(=O)[nH]c(=O)n2C)n1C,-1.45

row,Compound,z-score
1,CCCn1nc2cc(C(=O)NCc3ccccc3)ccc2c1OCC,4.73
2,CCCN1C(=O)c2cccc3c(N4CCCCC4)ccc(c23)C1=O,3.75
3,Cc1cc(C)c2nc(NNC(=O)c3cc(-c4cccs4)nc4ccccc34)sc2c1,3.73
4,O=C1CN(C(=O)COc2ncnc3ccccc23)c2ccccc2N1,4.05
5,CCN1CCc2c(sc(NC(=S)NC(=O)c3ccc(Cl)cc3)c2C(N)=O)C1,3.92
6,Clc1ccc(C[n+]2cc(-c3ccccc3)n3c2CCCCC3)c(Cl)c1,-5.27 (active)
7,Cn1c(=O)c(Nc2ccc(Cl)cc2)c2c3c(cccc31)C(=O)c1ccccc1-2,15.1
8,COc1ccc2c(c1OC)C(=O)OC2,0.33
9,C/C(=N\NC(=O)C1CCCN(S(=O)(=O)c2ccccc2)C1)c1ccccn1 (stereo unspecified),-3.38 (active)
10,Cc1cccc(Nc2nc(N)nc(CN3CCN(c4ccccc4)CC3)n2)c1,-1.36
11,C(=N\c1nc2ccccc2[nH]1)/c1cccs1,-1.35
12,Nc1c(C(=O)Nc2nc3ccccc3s2)sc2nc(-c3cccs3)ccc12,5.64
13,O=C(NC1(C(F)(F)F)NC(=O)N(c2ccc(F)c(Cl)c2)C1=O)c1ccncc1 (stereo unspecified),4.5
14,O=S(=O)([O-])CCC[n+]1c(/C=C\Nc2ccccc2)oc2ccc(-c3ccccc3)cc21,3.19
15,CCc1nc(C)cn1S(=O)(=O)c1cc(OC)c(C)cc1C,-4.29 (active)
16,O=C(NCC1CCCO1)C1CCN(S(=O)(=O)N2CCCC2)CC1 (stereo unspecified),3.58
17,Oc1ccc(Cl)cc1C1=Nc2ccccc2N=C(c2ccco2)C1,4.34
18,O=S(=O)(NCc1csc(-c2ccccc2)n1)c1ccc(Cl)s1,0.86
19,Cc1ccc(C(C#N)c2ccc(C(=O)c3ccc(F)cc3)cc2)cc1 (stereo unspecified),-4.77 (active)
20,Cc1cccn2c(=O)c(/C=C3\SC(=S)NC3=O)c(NCCCN3CCOCC3)nc12,5.45
21,O=c1oc2cc(O)ccc2cc1-c1nc2c(s1)CCc1ccccc1-2,13.6
22,COc1ccc(NC(=O)CCN2CCCC(C)C2)cc1 (stereo unspecified),1
23,N#CC(C#N)=C1C=C2C=C(N3CCCCC3)CCC2CC1 (stereo unspecified),18.2
24,CCOc1ccc(OCCCCn2ccnc2)cc1,3.52
